# The source made the active and inactive calls.
# Experiments:
# [1] = compounds binding Alexa647 anti-His antibody – biochemical, small-molecule microarray, 635 nm fluorescence, artefact control for SMM control protein annotation, primary screen (AID 1128); settings: higher = more signal;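 note: score merges feature fluorescence with signal-to-noise for each printed compound spot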
# [2] = system: Human papillomavirus type 1a E7 protein (residues 1-88); assay: HPV1a E7 small-molecule binders, primary screen, biochemical, small-molecule microarray, residues 1-88, 635 nm (AID 1129); settings: small-molecule microarray binding, fluorescence 635 nm; higher = more signal
# [3] = target: Focal adhesion kinase 1 (Homo sapiens) (UniProt Q05397); assay: PTK2 protein binding on printed compound slides – biochemical, small-molecule microarray, 635/667 nm fluorescence, BSA, DTT, primary screen (AID 1130); settings: 635 nm fluorescence, higher = more signal;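 note: composite of spot emission at 667 nm and signal to noise over triplicate slides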
# [4] = system: Fibrinogen (Alexa647-labelled); assay: Alexa647-fibrinogen binding to printed small molecules – biochemical, small-molecule microarray, 635/667 nm fluorescence, artefact control for SMM control-protein annotation, profiling panel (AID 1131); settings: fibrinogen-A647 binding fluorescence, higher = more signal;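 note: z-score merges 667 nm fluorescence with per-spot signal-to-noise over triplicate slides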
# [5] = target: Follistatin (Homo sapiens) (UniProt P19883); assay: FST protein binding to printed compounds – biochemical, small-molecule microarray, 635/667 nm fluorescence, primary screen (AID 1132); settings: 635 nm fluorescence, higher = more signal
# [6] = target: Fibroblast growth factor 2 (Homo sapiens) (UniProt P09038); assay: basic fibroblast growth factor binding to printed compounds – biochemical, small-molecule microarray, 635/667 nm fluorescence, primary screen (AID 1133); settings: FGF2, fluorescence 635/667, higher = more signal
# [7] = JC-1 mitochondrial potential readout, lung cancer cells – cell-based, A549, JC-1 fluorescence, basal, 24 h, 100 nL, profiling panel (AID 1138); settings: higher = more signal;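 note: A549 lung adenocarcinoma cells under basal conditions with no added stimulus; test concentration not given here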
# Lefty1 = Lefty1 protein binding to printed compounds – biochemical, small-molecule microarray, 635/667 nm fluorescence, primary screen (AID 1139); settings: fluorescence 635/667, higher = more signal
# [8] = system: wheat germ agglutinin (Triticum aestivum), Alexa647-labelled; assay: Alexa647-WGA lectin binding to printed small molecules – biochemical, small-molecule microarray, 635/667 nm fluorescence, artefact control for SMM control-protein annotation, profiling panel (AID 1140); settings: WGA-A647 binding, 635 nm fluorescence, higher = more signal;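 note: score merges 667 nm feature emission with signal to noise over triplicate slides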
# [9] = target: Luciferin 4-monooxygenase (Photinus pyralis) (UniProt P08659); assay: inhibition of purified Photinus pyralis luciferase – biochemical, luminescence, purified enzyme, 2006 set, primary screen (AID 1141); settings: purified firefly luciferase, SteadyGlo luminescence, 30 min; higher = more signal, called active from +8 up or from −8 down;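 note: cell-free assay with purified firefly luciferase at 100 ng per well in PBS; test concentration not given here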
# Luciferin 4-monooxygenase (Photinus pyralis), sequence (P08659 whole entry, looked up): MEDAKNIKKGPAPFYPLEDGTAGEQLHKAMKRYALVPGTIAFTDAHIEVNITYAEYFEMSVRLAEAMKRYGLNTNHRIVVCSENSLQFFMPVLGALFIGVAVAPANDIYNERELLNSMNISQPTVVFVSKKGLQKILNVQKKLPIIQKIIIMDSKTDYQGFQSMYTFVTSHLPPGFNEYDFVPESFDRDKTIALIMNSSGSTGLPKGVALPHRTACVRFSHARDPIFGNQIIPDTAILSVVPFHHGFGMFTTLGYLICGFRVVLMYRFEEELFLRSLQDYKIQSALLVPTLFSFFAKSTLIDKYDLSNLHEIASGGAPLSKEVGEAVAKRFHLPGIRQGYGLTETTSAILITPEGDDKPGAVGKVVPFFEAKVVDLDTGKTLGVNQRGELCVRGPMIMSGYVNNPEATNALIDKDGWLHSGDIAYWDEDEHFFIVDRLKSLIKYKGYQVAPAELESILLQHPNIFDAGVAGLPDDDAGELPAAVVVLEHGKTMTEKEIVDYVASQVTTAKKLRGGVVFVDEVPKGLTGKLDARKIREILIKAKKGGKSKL
# Follistatin (Homo sapiens), sequence (P19883 whole entry, looked up): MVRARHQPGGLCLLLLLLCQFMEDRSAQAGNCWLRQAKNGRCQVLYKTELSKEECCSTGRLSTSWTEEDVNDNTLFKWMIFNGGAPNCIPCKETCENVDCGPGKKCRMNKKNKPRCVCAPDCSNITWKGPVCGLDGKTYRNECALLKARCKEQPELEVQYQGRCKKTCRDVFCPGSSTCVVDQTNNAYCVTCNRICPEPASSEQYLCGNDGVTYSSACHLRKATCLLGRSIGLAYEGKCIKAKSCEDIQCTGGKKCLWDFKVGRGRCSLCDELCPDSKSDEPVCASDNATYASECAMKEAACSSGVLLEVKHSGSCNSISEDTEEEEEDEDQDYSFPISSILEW
# Focal adhesion kinase 1 (Homo sapiens), sequence (Q05397 whole entry, looked up): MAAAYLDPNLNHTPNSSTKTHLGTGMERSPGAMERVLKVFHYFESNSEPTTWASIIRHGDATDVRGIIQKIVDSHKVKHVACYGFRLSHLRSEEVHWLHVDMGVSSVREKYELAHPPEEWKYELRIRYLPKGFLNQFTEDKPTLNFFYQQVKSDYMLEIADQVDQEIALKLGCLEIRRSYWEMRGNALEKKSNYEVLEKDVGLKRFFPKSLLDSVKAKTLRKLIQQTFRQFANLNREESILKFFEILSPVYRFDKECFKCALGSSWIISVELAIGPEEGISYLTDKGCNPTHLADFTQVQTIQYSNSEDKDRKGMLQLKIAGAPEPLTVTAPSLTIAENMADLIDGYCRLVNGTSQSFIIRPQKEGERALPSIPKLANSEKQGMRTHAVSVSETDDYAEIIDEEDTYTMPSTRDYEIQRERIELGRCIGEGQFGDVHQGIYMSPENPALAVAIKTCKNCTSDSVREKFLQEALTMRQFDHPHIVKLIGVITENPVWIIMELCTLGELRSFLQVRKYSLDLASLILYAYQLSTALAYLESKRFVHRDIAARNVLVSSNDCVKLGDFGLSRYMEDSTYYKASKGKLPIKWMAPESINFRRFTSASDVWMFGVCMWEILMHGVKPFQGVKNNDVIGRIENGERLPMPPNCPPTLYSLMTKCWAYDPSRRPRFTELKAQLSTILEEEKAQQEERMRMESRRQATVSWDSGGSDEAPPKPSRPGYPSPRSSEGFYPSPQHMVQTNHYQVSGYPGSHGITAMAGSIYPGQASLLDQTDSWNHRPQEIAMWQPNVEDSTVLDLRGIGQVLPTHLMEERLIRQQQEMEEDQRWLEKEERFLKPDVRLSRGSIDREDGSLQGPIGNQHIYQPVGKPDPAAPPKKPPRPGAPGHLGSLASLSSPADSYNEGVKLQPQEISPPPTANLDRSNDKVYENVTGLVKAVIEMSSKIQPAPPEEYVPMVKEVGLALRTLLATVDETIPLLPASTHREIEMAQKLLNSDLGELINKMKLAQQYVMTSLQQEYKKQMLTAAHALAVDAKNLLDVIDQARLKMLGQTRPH
# Fibroblast growth factor 2 (Homo sapiens), sequence (P09038 whole entry, looked up): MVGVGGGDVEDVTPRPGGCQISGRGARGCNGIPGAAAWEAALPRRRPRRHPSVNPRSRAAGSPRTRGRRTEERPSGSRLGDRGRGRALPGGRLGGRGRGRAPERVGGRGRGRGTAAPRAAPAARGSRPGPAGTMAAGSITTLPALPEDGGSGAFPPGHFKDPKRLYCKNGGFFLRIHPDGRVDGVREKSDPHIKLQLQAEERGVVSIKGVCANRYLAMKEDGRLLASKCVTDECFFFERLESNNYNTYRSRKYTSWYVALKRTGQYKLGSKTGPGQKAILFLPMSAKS
compound,measurement,setting,value
CCOC(=O)[C@H]1C/C=C/C[C@H](C(=O)OCC)C(=O)O[C@H]2[C@@H](OC)O[C@H](CO)[C@@H](OC(=O)Nc3ccc(OC)cc3)[C@@H]2OC1=O,composite z-score,[1],1.96
same,composite z-score,[2],1.16
same,composite z-score,[3],0.768
same,composite z-score,[4],0.369
same,composite z-score,[5],1.16
same,composite z-score,[6],0.741
same,z-score,[7],2.61
same,composite z-score,Lefty1,0.636
same,composite z-score,[8],0.648
same,z-score,[9],-2.06 (inactive)
COCCCNC(=O)[C@@H]1c2ccccc2C(=O)N(Cc2ccccc2C(F)(F)F)[C@H]1c1ccc(CO)cc1,composite z-score,[1],-0.175
same,composite z-score,[2],0.569
same,composite z-score,[3],0.278
same,composite z-score,[4],-0.873
same,composite z-score,[5],-0.211
same,composite z-score,[6],-0.372
same,z-score,[7],2.81
same,composite z-score,Lefty1,-0.295
same,composite z-score,[8],-0.488
same,z-score,[9],-1.26 (inactive)
CCCCN1CC=CC23O[C@@H]4/C=C\CCC(C)OC(=O)C4[C@H]2C(=O)N(CCCCCCO)[C@@H]3C1=O (stereo not given in full),composite z-score,[1],0.539
same,composite z-score,[2],0.0554
same,composite z-score,[3],-0.266
same,composite z-score,[4],-1.22
same,composite z-score,[5],-0.454
same,composite z-score,[6],-0.668
same,z-score,[7],0.376
same,composite z-score,Lefty1,-0.74
same,composite z-score,[8],-0.465
same,z-score,[9],-0.393 (inactive)
CC(C)NC(=O)[C@@]1(C)c2ccccc2C(=O)N(C(C)C)[C@H]1c1ccc(CO)cc1,composite z-score,[1],-0.398
same,composite z-score,[2],-0.259
same,composite z-score,[3],0.0394
same,composite z-score,[4],-0.66
same,composite z-score,[5],-0.75
same,composite z-score,[6],-0.516
same,z-score,[7],-0.413
same,composite z-score,Lefty1,-1.05
same,composite z-score,[8],-0.465
same,z-score,[9],-0.682 (inactive)
COc1ccc([Si](C)(C)[C@H]2[C@H](CC(=O)N3Cc4ccccc4C[C@H]3CO)O[C@@]3(C(=O)N(Cc4cccc(N5CCCCC5=O)c4)c4ccccc43)[C@@H]2C)cc1,composite z-score,[1],1.57
same,composite z-score,[2],0.307
same,composite z-score,[3],0.566
same,composite z-score,[4],0.378
same,composite z-score,[5],1.3
same,composite z-score,[6],1.58
same,z-score,[7],0.925
same,composite z-score,Lefty1,1.53
same,composite z-score,[8],0.292
same,z-score,[9],-0.0418 (inactive)
CN(C)CCCNC(=O)[C@@H]1c2ccccc2C(=O)N(Cc2ccc(OC(F)(F)F)cc2)[C@H]1c1ccc(CO)cc1,composite z-score,[1],0.21
same,composite z-score,[2],0.701
same,composite z-score,[3],0.0807
same,composite z-score,[4],0.18
same,composite z-score,[5],1.18
same,composite z-score,[6],-0.22
same,z-score,[7],0.311
same,composite z-score,Lefty1,0.9
same,composite z-score,[8],-0.374
same,z-score,[9],1.15 (inactive)
CC(C)CNC(=O)[C@@H]1c2ccccc2C(=O)N(Cc2cc(F)cc(C(F)(F)F)c2)[C@H]1c1ccc(CO)cc1,composite z-score,[1],0.437
same,composite z-score,[2],0.538
same,composite z-score,[3],0.0403
same,composite z-score,[4],0.626
same,composite z-score,[5],1.02
same,composite z-score,[6],0.721
same,z-score,[7],2.47
same,composite z-score,Lefty1,-0.0543
same,composite z-score,[8],0.042
same,z-score,[9],-1.38 (inactive)
COC(=O)[C@@]1(Cc2ccc(F)cc2)[C@H]2c3cc(C(=O)N4CCCC4)n(CCc4c[nH]c5ccc(OC)cc45)c3C[C@H]2CN1C(=O)c1ccccc1,composite z-score,[1],2.4
same,composite z-score,[2],1.22
same,composite z-score,[3],2.48
same,composite z-score,[4],0.845
same,composite z-score,[5],0.685
same,composite z-score,[6],0.6
same,z-score,[7],-1.17
same,composite z-score,Lefty1,0.385
same,composite z-score,[8],0.977
same,z-score,[9],1.64 (inactive)
COC(=O)[C@@]1(Cc2ccc(OC)cc2)[C@H]2c3cc(C(=O)N4CCCC4)n(CCc4cc5ccccc5[nH]4)c3C[C@H]2CN1C(=O)c1ccccc1,composite z-score,[1],2.2
same,composite z-score,[2],1.25
same,composite z-score,[3],0.832
same,composite z-score,[4],0.98
same,composite z-score,[5],1.18
same,composite z-score,[6],0.754
same,z-score,[7],1.3
same,composite z-score,Lefty1,-0.246
same,composite z-score,[8],1.05
same,z-score,[9],1.91 (inactive)
Cc1ccc(S[C@]2(C(=O)NC(C)C)CC(=O)N(Cc3ccccc3C(F)(F)F)[C@@H]2c2ccc(CO)cc2I)cc1,composite z-score,[1],1.15
same,composite z-score,[2],-0.0732
same,composite z-score,[3],0.955
same,composite z-score,[4],-0.515
same,composite z-score,[5],0.0697
same,composite z-score,[6],-0.848
same,z-score,[7],-0.279
same,composite z-score,Lefty1,-1.03
same,composite z-score,[8],-0.229
same,z-score,[9],1.35 (inactive)
CCOC(=O)C[C@H]1[C@H](OC(=O)c2ccc(-c3ccccc3)cc2)[C@@H](NC(=O)C2CCCCC2)c2cc(OCCCO)ccc2N1C(=O)c1ccccc1,composite z-score,[1],0.0672
same,composite z-score,[2],0.755
same,composite z-score,[3],0.559
same,composite z-score,[4],0.845
same,composite z-score,[5],0.461
same,composite z-score,[6],0.406
same,z-score,[7],0.0651
same,composite z-score,Lefty1,0.544
same,composite z-score,[8],0.207
same,z-score,[9],0.0421 (inactive)
COc1ccc([Si](C)(C)[C@@H]2[C@@H](CC(=O)N3CCC[C@H]3CO)O[C@]3(C(=O)N(Cc4ccc(N5C(=O)c6cccc7cccc5c67)cc4)c4ccccc43)[C@H]2C)cc1,composite z-score,[1],1.96
same,composite z-score,[2],1.2
same,composite z-score,[3],0.566
same,composite z-score,[4],0.759
same,composite z-score,[5],1.1
same,composite z-score,[6],1.54
same,z-score,[7],-0.438
same,composite z-score,Lefty1,1.2
same,composite z-score,[8],0.719
same,z-score,[9],0.508 (inactive)
COCCOC(=O)N1C(=O)[C@@]2(c3cc(C#CCC(C(=O)OC)C(=O)OC)ccc31)[C@H](c1ccc(OCCO)cc1)N1[C@H](c3ccccc3)[C@H](c3ccccc3)OC(=O)[C@H]1[C@@H]2C(=O)N1CCN(c2ncccn2)CC1,composite z-score,[1],1.94
same,composite z-score,[2],1.25
same,composite z-score,[3],-0.0555
same,composite z-score,[4],0.947
same,composite z-score,[5],1.36
same,composite z-score,[6],1.23
same,z-score,[7],-1.48
same,composite z-score,Lefty1,1.29
same,composite z-score,[8],0.939
same,z-score,[9],-0.506 (inactive)

# — PubChem BioAssay
